# Several values for one entry are separate records, joined by “and”; a condition that tells them apart may be missing. Equal entries are not always repeated. More than one record can exist for a structure, and the calls need not agree. Activity calls are given as the source filed them. The calls were made as follows: active = hit-call score of the fitted dose curve at least 0.9, where 1 is the maximum; inactive = score below 0.9.
# Experiments:
# [1] = APR_HepG2_P-H2AX_72hr: Apredica 72-hour HepG2 Assay for H2AX Phosphorylation (AID 2282916); settings: imaging, actives raise or lower the signal;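 also: phospho-histone H2A.x immunostain intensity per cell marking DNA damage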
# How it was run: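 Human hepatoma HepG2 cells are dosed across ten concentrations (0.39 to 200 uM, 0.5% v/v DMSO) and incubated 72 hr. Phospho-histone H2A.x is then detected by antibody staining alongside c-Jun and Hoechst, and quantified by automated fluorescence imaging.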
# [2] = APR_HepG2_MitoMembPot_72hr: Apredica 72-hour HepG2 Assay for Mitochondrial Membrane Potential (AID 2282917); settings: imaging, actives raise or lower the signal
# How it was run: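 HepG2 cells exposed 72 h to compounds at 0.39–200 uM (0.5% v/v DMSO, duplicates); MitoTracker Red CMXRos 250 nM loaded 30 min before 3.7% formaldehyde fixation, imaged by HCS fluorescence. Bidirectional fit versus DMSO.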
# [3] = APR_HepG2_MitoticArrest_72hr: Apredica 72-hour HepG2 Assay for Mitotic Arrest (AID 2282918); settings: high-content imaging, actives raise or lower the signal
# How it was run: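 Using high-content imaging of fixed HepG2 cells, phospho-histone H3 signal was measured following a 72 hr incubation with ten-point compound dilutions up to 200 uM. DMSO served as the negative control and baseline for bidirectional curve fitting.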
# [4] = APR_HepG2_MicrotubuleCSK_72hr: Apredica 72-hour HepG2 Assay for Microtubule CSK Stabilty (AID 2282919); settings: HepG2 microtubule cytoskeleton, high-content imaging, actives raise or lower the signal
# How it was run: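 Ten-point dosing (0.39–200 uM, 0.5% DMSO) of HepG2 for 72 hr, with taxol as the cytoskeletal positive control. The cells were formaldehyde-fixed and then stained with alpha-tubulin/Cy5 and Hoechst. Imaging at 20x used a −2 um Z offset for tubulin.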
# [5] = APR_HepG2_P-H2AX_24hr: Apredica 24-hour HepG2 Assay for H2AX Phosphorylation (AID 2282920); settings: high-content imaging, actives raise or lower the signal
# How it was run: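 Human HepG2 liver cells, treated 24 hr with test chemicals (0.39–200 uM, final DMSO 0.5% v/v), are fixed and co-stained for phospho-H2A.x and c-Jun with Hoechst. Imaged intensity is fitted in both directions against DMSO controls.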
# [6] = APR_HepG2_StressKinase_72hr: Apredica 72-hour HepG2 Assay for Stress Kinase (AID 2282921); settings: HepG2 stress kinase (phospho-c-Jun) imaging, actives raise or lower the signal
# How it was run: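 After a 72 h compound treatment spanning 0.39 to 200 uM, formaldehyde-fixed cells are labelled for phosphorylated c-Jun and nuclei, imaged by automated fluorescence microscopy, and activity is fitted in both directions relative to DMSO controls.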
# [7] = APR_HepG2_StressKinase_24hr: Apredica 24-hour HepG2 Assay for Stress Kinase (AID 2282922); settings: HepG2 stress kinase (phospho-c-Jun) imaging, actives raise or lower the signal
# How it was run: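 After 24 hr compound treatment (up to 200 uM, final DMSO 0.5% v/v), HepG2 cells are fixed and multiplex-labeled; phospho-c-Jun intensity is captured by high-content fluorescence imaging and analyzed relative to DMSO.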
# [8] = APR_HepG2_p53Act_72hr: Apredica 72-hour HepG2 Assay for p53 Activation (AID 2282923); settings: high-content imaging, actives raise or lower the signal;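 also: average cellular p53 protein immunofluorescence intensity in HepG2 cells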
# How it was run: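 Imaging-based endpoint: after 72 hr compound exposure (up to 200 uM, 0.5% DMSO), fixed and permeabilized monolayers were labelled with anti-p53 antibody and imaged; signal change in either direction was fitted relative to DMSO controls.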
# [9] = APR_HepG2_MitoMass_72hr: Apredica 72-hour HepG2 Assay for Mitochondrial Mass (AID 2282924); settings: high-content imaging, actives raise or lower the signal;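 also: MitoTracker Red CMXRos stain intensity per cell imaged as mitochondrial mass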
# How it was run: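 Steps: treat HepG2 72 hr (0.39–200 uM, duplicate wells); load MitoTracker Red CMXRos, 250 nM, 30 min; fix with 3.7% formaldehyde, permeabilise with 0.5% Triton X-100; capture images, nuclei via Hoechst 33342; fit bidirectionally against DMSO.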
# [10] = APR_HepG2_NuclearSize_72hr: Apredica 72-hour HepG2 Assay for Nuclear Size (AID 2282925); settings: high-content imaging, actives raise or lower the signal
# How it was run: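 Compounds (0.39–200 uM, final DMSO 0.5%) were applied to HepG2 for 72 hr. Cells were then formaldehyde-fixed, permeabilized and labelled with Hoechst 33342. Nuclear diameter was quantified from six images per well.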
# [11] = ATG_CRE_CIS: Attagene CIS-FACTORIAL HepG2 Assay for human cAMP Responsive Element (CRE) binding protein 3 (AID 2282926); settings: HepG2 CRE cis-reporter, Attagene multiplexed mRNA; actives raise or lower the signal
# How it was run: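 Liver-derived HepG2, transfected with a CRE-containing reporter panel, exposed 24 h; transcript levels sized and quantified by capillary electrophoresis of labelled amplicons; signal changes either way referenced to vehicle.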
# [12] = molecular target: CCAAT/enhancer-binding protein beta (Homo sapiens) (UniProt P17676); test: ATG_C_EBP_CIS: Attagene CIS-FACTORIAL HepG2 Assay for human CCAAT/Enhancer Binding Protein (C/EBP) beta (AID 2282927); settings: HepG2 Attagene cis-factorial transcription factor reporter; actives raise or lower the signal
# CCAAT/enhancer-binding protein beta (Homo sapiens), sequence (P17676 whole entry, looked up): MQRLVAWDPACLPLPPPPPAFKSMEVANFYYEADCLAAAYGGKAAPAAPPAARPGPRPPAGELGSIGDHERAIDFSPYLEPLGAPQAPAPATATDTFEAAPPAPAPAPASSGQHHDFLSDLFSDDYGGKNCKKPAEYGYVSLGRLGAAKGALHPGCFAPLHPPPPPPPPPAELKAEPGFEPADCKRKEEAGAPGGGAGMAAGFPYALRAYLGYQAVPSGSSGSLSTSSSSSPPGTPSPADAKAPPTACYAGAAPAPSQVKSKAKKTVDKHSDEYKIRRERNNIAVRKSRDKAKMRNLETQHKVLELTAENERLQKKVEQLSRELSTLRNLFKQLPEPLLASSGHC
# How it was run: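 Following a 24 h incubation with test chemical, transfected HepG2 cells yielded RNA whose reporter transcripts were quantified by RT-PCR and fluorescent capillary electrophoresis, with DMSO serving as baseline for bidirectional fitting.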
# [13] = ATG_CMV_CIS: Attagene CIS-FACTORIAL HepG2 Assay for human CMV (Internal Marker) (AID 2282928); settings: HepG2 CMV promoter reporter, transcription factor profiling; actives raise or lower the signal;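 also: endpoint acts as a background internal control marker rather than a target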
# How it was run: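 Bidirectional fits against DMSO are applied to reporter mRNA, read by RT-PCR with capillary electrophoresis, from HepG2 cells exposed 24 h. The endpoint serves as an internal CMV background marker within the cis-factorial reporter panel.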
# [14] = ATG_DR4_LXR_CIS: Attagene CIS-FACTORIAL HepG2 Assay for human Liver X Receptor (LXR), DR4 submotif (AID 2282929); settings: HepG2 Attagene DR4 cis-reporter, mRNA transcription; actives raise or lower the signal
# How it was run: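 Fluorescence intensity of labelled reporter cDNA fragments, separated by capillary electrophoresis, gives the signal. HepG2 cells bearing cis-regulated reporter constructs were treated 24 h; activity fitted bidirectionally relative to DMSO negative control.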
# [15] = molecular target: Aryl hydrocarbon receptor (Homo sapiens) (UniProt P35869); test: ATG_Ahr_CIS: Attagene CIS-FACTORIAL HepG2 Assay for human Aryl Hydrocarbon Receptor (Ahr) (AID 2282930); settings: HepG2 AhR cis-factorial reporter transcription; actives raise or lower the signal
# Aryl hydrocarbon receptor (Homo sapiens), sequence (P35869 whole entry, looked up): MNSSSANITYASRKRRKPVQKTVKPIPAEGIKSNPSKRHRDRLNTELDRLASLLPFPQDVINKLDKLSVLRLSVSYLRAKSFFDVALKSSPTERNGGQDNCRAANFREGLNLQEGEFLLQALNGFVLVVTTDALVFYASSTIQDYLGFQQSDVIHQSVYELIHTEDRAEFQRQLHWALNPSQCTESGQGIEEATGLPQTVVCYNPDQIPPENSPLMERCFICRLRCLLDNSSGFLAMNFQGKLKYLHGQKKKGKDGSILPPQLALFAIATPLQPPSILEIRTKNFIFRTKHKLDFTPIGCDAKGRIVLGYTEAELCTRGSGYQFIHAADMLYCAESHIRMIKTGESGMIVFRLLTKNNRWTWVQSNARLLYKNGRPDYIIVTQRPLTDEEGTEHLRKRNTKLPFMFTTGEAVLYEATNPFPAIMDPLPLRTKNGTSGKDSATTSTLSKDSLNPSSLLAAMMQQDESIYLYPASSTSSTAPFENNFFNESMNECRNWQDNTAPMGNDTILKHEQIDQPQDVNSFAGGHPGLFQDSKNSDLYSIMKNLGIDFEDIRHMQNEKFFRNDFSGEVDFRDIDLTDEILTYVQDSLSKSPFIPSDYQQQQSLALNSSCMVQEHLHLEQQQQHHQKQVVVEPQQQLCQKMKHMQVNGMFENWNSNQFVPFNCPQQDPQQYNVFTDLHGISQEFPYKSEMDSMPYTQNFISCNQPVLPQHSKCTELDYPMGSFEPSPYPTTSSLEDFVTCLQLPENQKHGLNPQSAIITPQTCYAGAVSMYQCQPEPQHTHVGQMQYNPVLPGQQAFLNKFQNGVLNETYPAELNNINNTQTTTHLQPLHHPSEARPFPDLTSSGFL
# How it was run: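 Values derive from bidirectional fitting against DMSO negative control. Underlying signal: cis-element reporter mRNA in transiently transfected HepG2, harvested 24 h post-dose and measured by RT-PCR plus capillary electrophoresis.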
# [16] = ATG_AP_1_CIS: Attagene CIS-FACTORIAL HepG2 Assay for human Activator Protein 1 (AP-1) (AID 2282931); settings: HepG2 Attagene cis-factorial AP-1 reporter mRNA; actives raise or lower the signal
# How it was run: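 Multiplexed HepG2 reporter assay, 24 h dosing. mRNA induction detected by RT-PCR plus capillary electrophoresis. Activity fitted in both directions against DMSO.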
# [17] = ATG_AP_2_CIS: Attagene CIS-FACTORIAL HepG2 Assay for human Activator Protein 2 (AP-2) (AID 2282932); settings: HepG2 AP-2 cis-reporter, Attagene transcription factor profiling; actives raise or lower the signal
# How it was run: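 Cells (HepG2) transfected with promoter-driven reporter constructs, treated 24 h. Total RNA reverse-transcribed, reporter cDNA PCR-amplified, FAM-labelled by primer extension, digested, resolved by capillary electrophoresis. Activity fitted both directions versus DMSO.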
# [18] = ATG_BRE_CIS: Attagene CIS-FACTORIAL HepG2 Assay for human Bone Morphogenetic Protein (BMP) Response Element (BRE) (AID 2282933); settings: HepG2 BMP response element reporter, Attagene transcription factor profiling; actives raise or lower the signal
# How it was run: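 Multiplexed cis-reporter assay, HepG2, 24 h exposure. mRNA from reporter units quantified via RT-PCR/CE; DMSO baseline; bidirectional curve fit.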
# [19] = molecular target: Retinoic acid receptor alpha (Homo sapiens) (UniProt P10276); test: ATG_DR5_RAR_CIS: Attagene CIS-FACTORIAL HepG2 Assay for human Retinoic Acid Receptor Alpha (RARE), DR5 submotif (AID 2282934); settings: HepG2 Attagene cis-factorial RARE DR5 reporter, mRNA; actives raise or lower the signal;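 as to AC50: reporter responds to endogenous RAR alpha beta and gamma in HepG2 not RARA alone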
# Retinoic acid receptor alpha (Homo sapiens), sequence (P10276 whole entry, looked up): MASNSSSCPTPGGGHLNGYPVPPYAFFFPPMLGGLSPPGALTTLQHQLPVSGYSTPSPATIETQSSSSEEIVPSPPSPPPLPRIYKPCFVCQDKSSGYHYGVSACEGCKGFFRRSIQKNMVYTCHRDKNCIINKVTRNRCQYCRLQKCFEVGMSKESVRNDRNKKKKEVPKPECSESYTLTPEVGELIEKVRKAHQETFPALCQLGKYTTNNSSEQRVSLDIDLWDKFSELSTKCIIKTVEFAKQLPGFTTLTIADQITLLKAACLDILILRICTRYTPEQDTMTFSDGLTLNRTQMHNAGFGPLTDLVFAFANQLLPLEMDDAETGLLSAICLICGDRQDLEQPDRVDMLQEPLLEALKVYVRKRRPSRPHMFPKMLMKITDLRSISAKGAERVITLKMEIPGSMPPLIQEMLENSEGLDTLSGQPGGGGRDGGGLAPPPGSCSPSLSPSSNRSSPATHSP
# How it was run: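 Endpoint fitted in both directions relative to DMSO as negative control. It reflects DR5 cis-element reporter mRNA induction in transiently transfected HepG2 cells, measured 24 h after dosing through RT-PCR and fluorescent capillary electrophoresis.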
# [20] = molecular target: Transcription factor E2F1 (Homo sapiens) (UniProt Q01094); test: ATG_E2F_CIS: Attagene CIS-FACTORIAL HepG2 Assay for human E2F Transcription Factor 1 (AID 2282935); settings: HepG2 Attagene cis-reporter, E2F reporter RNA transcripts; actives raise or lower the signal
# Transcription factor E2F1 (Homo sapiens), sequence (Q01094 whole entry, looked up): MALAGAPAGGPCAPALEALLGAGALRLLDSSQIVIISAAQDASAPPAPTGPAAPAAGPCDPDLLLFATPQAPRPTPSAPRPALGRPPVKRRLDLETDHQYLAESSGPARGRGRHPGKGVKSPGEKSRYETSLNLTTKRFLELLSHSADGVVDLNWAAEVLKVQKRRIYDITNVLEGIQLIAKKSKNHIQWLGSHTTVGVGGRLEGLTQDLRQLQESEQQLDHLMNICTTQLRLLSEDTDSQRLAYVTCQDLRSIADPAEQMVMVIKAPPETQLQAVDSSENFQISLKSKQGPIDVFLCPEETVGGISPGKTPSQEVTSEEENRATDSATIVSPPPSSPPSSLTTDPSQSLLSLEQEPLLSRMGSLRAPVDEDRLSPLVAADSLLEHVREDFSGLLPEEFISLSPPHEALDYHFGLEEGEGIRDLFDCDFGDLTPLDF
# How it was run: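 First, HepG2 cells were transfected with reporter transcription units. Next, they were dosed for 24 h. Then RNA was isolated, converted to cDNA, PCR-amplified, FAM-labeled, HpaI-digested and analyzed by capillary electrophoresis.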
smiles,measurement,setting,value
CC1(C)C(C=C(Cl)Cl)C1C(=O)OC(C#N)c1ccc(F)c(Oc2ccccc2)c1 (centres undefined),outcome,[1],inactive
same,outcome,[2],inactive
same,outcome,[3],inactive
same,outcome,[4],inactive
same,outcome,[5],inactive
same,outcome,[6],inactive
same,outcome,[7],inactive
same,outcome,[8],inactive
same,outcome,[9],inactive
same,outcome,[10],inactive
same,outcome,[11],inactive
same,outcome,[12],inactive
same,outcome,[13],inactive
same,AC50,[14],14.4 µM (active)
same,outcome,[15],inactive
same,outcome,[16],inactive
same,outcome,[17],inactive
same,outcome,[18],inactive
same,AC50,[19],2.57 µM (active)
same,outcome,[20],inactive
CCc1ccc(C(=O)NN(C(=O)c2cc(C)cc(C)c2)C(C)(C)C)cc1,outcome,[1],inactive
same,outcome,[2],inactive
same,outcome,[3],inactive
same,AC50,[4],51.7 µM (active)
same,outcome,[5],inactive
same,outcome,[6],inactive
same,outcome,[7],inactive
same,outcome,[8],inactive
same,outcome,[9],inactive
same,outcome,[10],inactive
same,outcome,[11],inactive
same,outcome,[12],inactive
same,outcome,[13],inactive
same,AC50,[14],50 µM (active)
same,outcome,[15],inactive
same,outcome,[16],inactive
same,outcome,[17],inactive
same,outcome,[19],inactive
same,outcome,[20],inactive
O=C(O)CCCOc1ccc(Cl)cc1Cl,outcome,[1],inactive
same,outcome,[2],inactive
same,outcome,[3],inactive
same,outcome,[4],inactive
same,outcome,[5],inactive
same,outcome,[6],inactive
same,outcome,[7],inactive
same,outcome,[8],inactive
same,outcome,[9],inactive
same,outcome,[10],inactive
same,outcome,[11],inactive
same,outcome,[12],inactive
same,outcome,[13],inactive
same,outcome,[14],inactive
same,outcome,[15],inactive
same,outcome,[16],inactive
same,outcome,[17],inactive
same,outcome,[18],inactive
same,outcome,[19],inactive
same,outcome,[20],inactive
CC(C)(C)C(O)C(Oc1ccc(Cl)cc1)n1cncn1 (centres undefined),outcome,[1],inactive
same,AC50,[2],37.4 µM (active)
same,outcome,[2],inactive
same,outcome,[3],inactive
same,outcome,[4],inactive
same,outcome,[5],inactive
same,outcome,[6],inactive
same,outcome,[7],inactive
same,outcome,[8],inactive
same,AC50,[9],98 µM (active)
same,outcome,[9],inactive
same,outcome,[10],inactive
same,AC50,[11],5.81 µM (active)
same,outcome,[11],inactive
same,AC50,[12],7.06 µM (active)
same,outcome,[12],inactive
same,outcome,[13],inactive
same,outcome,[14],inactive
same,outcome,[15],inactive
same,AC50,[16],10.4 µM (active)
same,outcome,[16],inactive
same,outcome,[17],inactive
same,AC50,[19],4.35 µM (active) and 4.55 µM (active) and 7.16 µM (active)
same,outcome,[19],inactive
same,outcome,[20],inactive
COC(=O)c1ccccc1S(=O)(=O)NC(=O)Nc1nc(C)nc(OC)n1,outcome,[1],inactive
same,outcome,[2],inactive
same,outcome,[3],inactive
same,outcome,[4],inactive
same,outcome,[5],inactive
same,outcome,[6],inactive
same,outcome,[7],inactive
same,outcome,[8],inactive
same,outcome,[9],inactive
same,outcome,[10],inactive
same,outcome,[11],inactive
same,outcome,[12],inactive
same,outcome,[13],inactive
same,outcome,[14],inactive
same,outcome,[15],inactive
same,AC50,[16],63.1 µM (active)
same,outcome,[16],inactive
same,outcome,[17],inactive
same,outcome,[19],inactive
same,outcome,[20],inactive
